# Data: the OligoGym collection
# Molecular target: FLG
# Experiment: pooled miR-30 sensor sort-seq; sequence = guide strand
# Settings: shRNA
# Also: reference of the scale not given here.
row,Sequence,sensor-assay potency score (higher = more potent)
1,TATGAGTAGGTGAATATCCTTT,-0.066
2,TTTACTTGAGTTATGATGGTTT,0.102
3,TTTATCATGATGACTGTGCTTT,0.582
4,TTTCTTCTAATAGACTATCAGT,-0.739
5,TTTGTCTGCTGACACTTCTGGA,-0.531
6,TAGACTCATAATATGCTTGAGC,-0.577
7,TTGATTGTTCCTCATTACGTGT,-0.377
8,TTCAGAACTAGATTCATGCCTT,0.702
9,TTCTAATAGACTATCAGTGGTG,-0.268
10,TCTATTGTTTCTTCTTTCCAGA,-0.556
11,TAGAATGGCCACATAAACCTGG,0.301
12,TAGAGTCTGACTGTACAGGTGA,0.79
13,TTTTGAGTCATTCTTCCTGTAT,-0.417
14,ATTGTAACTAACACTTCCGTGC,0.359
15,TTTTTTTGAATATTGCTTGAAA,-0.0278
16,TTTCTCTGCTTGCACTTCTGGA,-0.359
17,TTGTTCTGCTTGCACTTCTGGA,-0.702
18,TAATCTGCACTACCATAGCTGC,-1.29
19,TTTCATAATCATATACTCCTTC,0.805
20,TAATCTAGTATTTTCAGTCTTG,0.133
21,TTTGTCTGCTTGCACTTCTGGA,-0.568
